# MCF10A rereplic = DNA re-replication induction in MCF 10a cells | Potency, µM (titrated, usually from 46.1 µM), most hits filed as activators | MCF 10A DNA re-replication, Hoechst nuclear intensity, 48 h | AID 624296 | hit rate 2.9% among 350,000; further: nearly all actives have a fitted effect of over 50% in size
# SW480 rerep = induces DNA re-replication in SW480 colon adenocarcinoma cells | SW480 DNA re-replication, Hoechst DNA content imaging, 48 h | Potency, µM (top dose mostly 46.1 µM), most hits filed as activators | hit rate 1.8% among 340,000; further: nearly all actives have a fitted effect of over 55% in size
#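 Image-based DNA-content assay: after two days of treatment, nuclei were labelled with the DNA dye Hoechst and imaged, and hits were compounds raising the count of nuclei showing high fluorescence intensity.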
# DT40 TDP1 CPT = DT40-hTDP1 cell growth loss with CPT; chicken DT40 Tdp1-/-;hTDP1 cells + 20 nM CPT, ATP luminescence, 48 h; Potency, µM (titrated, usually from 46.2 µM), hits mostly inhibitors; hit rate 12% among 420,000; AID 686979; further: nearly all actives have a fitted effect of over 55% in size
#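 Chicken DT40 Tdp1-/- cells stably complemented with human TDP1 were seeded at 400 cells/well in medium containing 20 nM camptothecin, exposed to pin-transferred compounds, and grown at 37 °C for at least 48 hr. Viability was read as ATP luminescence.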
# TDP1 cell noCPT = qHTS for Inhibitors of human tyrosyl-DNA phosphodiesterase 1 (TDP1): qHTS in cells in absence of CPT; DT40 Tdp1-/- hTDP1 cells, no CPT, ATP luminescence, 48 h; AID 686978, 2013; Potency, µM (series often up to 46.2 µM), most hits filed as inhibitors; hit rate 15% among 420,000; further: nearly all actives have a fitted effect of over 55% in size
#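 Compound effects on proliferation are scored in DT40 Tdp1-/-;hTDP1 cells in the absence of CPT. ATP levels (CellTiter-Glo luminescence) are recorded after a ≥48 hr, 37 °C incubation.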
# Chronic BCR inh = inhibitors of chronic active B-cell receptor signaling; ABC-DLBCL IkBa-CBG/CBR reporter, luminescence ratio, 4 h; Potency, µM (titrated, usually from 46.1 µM), hits mostly inhibitors; hit rate 0.05% among 340,000; AID 493014; active means well fitted inhibition curve with a large enough effect in the signal ratio, with a control signal flat, not every such curve was filed as active; inconclusive means small, poorly fitted or top-dose-only effect, or effect the other way, or a change in a side signal; the % refers to the signal ratio
#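 TMD8 human ABC-DLBCL cells with doxycycline-inducible IκBα–green luciferase fusion and unfused red luciferase, in 0.5% FBS medium; compounds up to 46 uM, 4 h at 37C. Green/red luminescence ratio, filter-overlap corrected, fitted to concentration-response curves.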
# IL-1B inflam inh = inhibitors of inflammasome signaling (IL-1 beta secretion) | THP-1 LPS/ATP IL-1B secretion, AlphaLISA, 16 h; active compounds read low | activity change, % at 57.5 µM | hit rate 4.7% among 360,000; in the data active means activity change below about -50%; inconclusive means mostly about -30% to -49%
#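 THP-1 cells pretreated 1 hr with compounds (up to 57.5 uM final), then stimulated with LPS (250 ng/mL final) plus ATP (1.25 mM final); secreted IL-1B measured by AlphaLISA after 16 hr, decreased signal indicating inhibition.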
# A number is an active result; n = inactive; u = inconclusive; x = not tested or not shown; ! = repeats disagree; [ ] = another dose, or the depositor's remark. The list is not random: actives were taken first. Their share in the collection is about 19%. Unless noted, the call rests on the fitted dose curve; in most records, active means well fitted curve in the direction sought with a large enough effect; inconclusive means small, poorly fitted or top-dose-only effect, or another doubt; inactive means no such curve, though single readings can be large; an effect the other way counts as inactive or inconclusive.
SMILES,MCF10A rereplic,SW480 rerep,DT40 TDP1 CPT,TDP1 cell noCPT,Chronic BCR inh,IL-1B inflam inh
CSCCC(N=C1NS(=O)(=O)c2ccccc21)C(=O)NCCc1ccccc1 (stereo unspecified),n,n,n,n,n,n
COc1ccc(S(=O)(=O)N2CCCCCC2)cc1C(=O)N(C)CCOc1ccc(Cl)cc1,u,n,21µM,21µM,n,u
CCOC(=O)c1c(C)[nH]c(C)c1C(=O)CSc1nc2ccccc2c(=O)n1-c1ccc(C)cc1,n,n,n,n,n,n
O=C(Cc1ccc(-n2c(=O)c3ccccc3n(Cc3ccccc3Cl)c2=O)cc1)NCC1CCCO1 (stereo unspecified),n,n,u,u,2.82µM,n
O=C(Nc1ccc(Cl)c(Cl)c1)Nc1nccs1,13µM,2.31µM,2.06µM,0.82µM,n,n
CCC(=O)Oc1ccc(C/C(=N\O)c2ccc(O)cc2O)o1,15µM,u,u,18µM,u,n
CCC(=O)c1c(O)cc(O)cc1O,n,n,n,n,x,x
Cc1[nH]nc2c1C(=O)CCC2,n,n,23µM,18µM,n,n
Cc1cccc(N(CC(=O)NCCC2=CCCCC2)S(C)(=O)=O)c1C,n,n,16.4µM,u,n,n
CC(C)c1ccc(NC(=O)CCS(=O)(=O)c2ccc3c(c2)CC(=O)N3C)cc1,x,x,u,n,x,x
COC(=O)c1ccc(NC(=O)CSc2nccn2Cc2ccc(Cl)cc2)cc1,x,x,u,n,x,x
Fc1ccc(-c2ccnc3nc(N4CCOCC4)nn23)cc1,n,n,n,n,n,n
Cc1ccc(-n2c(SCC(=O)N3CCC(C)CC3)nc3c([nH]c4ccccc43)c2=O)cc1,x,x,n,n,x,x
O=C(NCCc1ccc(Cl)cc1)c1ccc2c(c1)N(Cc1cccc(Cl)c1)C(=O)c1ccccc1S2(=O)=O,x,x,u,7.3µM,u,x
Cc1nc([N+](=O)[O-])c(Br)n1CC(=O)c1ccc(Cl)cc1,15µM,u,8.2µM,7.3µM,n,-116
COc1ccc(NC(=O)CCc2c(C)nc3c(c2C)c(=O)n(C)c(=O)n3C)cc1OC,x,x,n,u,x,x
COc1cccc(CSc2nc3n(n2)C(c2cccs2)C(C(=O)Nc2ccccc2C)=C(C)N3)c1 (stereo unspecified),x,x,21µM,13µM,n,x
CCCOc1ccc(C(=O)CCC(=O)OCC(=O)N2CCN(S(=O)(=O)c3ccc(C)cc3C)CC2)cc1,n,n,n,u,x,n
O=C(NCc1ccccc1CN1CCCC1)c1ccc(S(=O)(=O)Nc2ccccc2F)cc1,x,x,n,u,x,n
COCCn1c(=O)c(-c2ccc(F)c(F)c2)nc2cncnc21,x,x,n,n,x,x
Cc1cc(C(C)(C)C)oc1C(=O)OCC(=O)NC1CCCCC1,n,n,u,u,n,n
O=C(OCC(=O)N1CCc2ccccc21)c1ccncc1,n,n,n,n,u,n
CCc1nc(SCC(=O)Nc2ccccc2Cl)n[nH]1,n,9.2µM,n,n,n,n
O=C(O)CCN1c2ccccc2Sc2ccccc21,n,n,n,n,n,n
Cc1ccc(-c2oc3ccccc3c(=O)c2O)cc1,26µM,n,26µM,16µM,n,n
SMILES,MCF10A rereplic,SW480 rerep,DT40 TDP1 CPT,TDP1 cell noCPT,Chronic BCR inh,IL-1B inflam inh
COc1ccc(-c2csc(NCCn3c(C)nc4cc(C(F)(F)F)ccc43)n2)cc1,u,n,u,u,n,n
Cc1nc2ccccc2cc1OCc1ccccc1,n,n,12µM,16µM,n,n
CCOC(=O)c1c(C)[nH]c(C)c1C(=O)CSc1nc2ccccc2n1CCC#N,n,n,n,n,u,n
O=C(Nc1cccc(-n2cccn2)c1)C1CCCN(Cc2ccccc2F)C1 (stereo unspecified),n,u,21µM,u,n,n
CCc1nnc(NC(=O)c2cccc(S(=O)(=O)N(C)c3ccccc3)c2)s1,n,n,n,n,u,n
COc1ccccc1C(=O)Nc1c(C(=O)N2CCN(C)CC2)oc2ccccc12,n,n,n,n,n,-60
CCCCCCNC(=O)CCCCCNS(=O)(=O)c1ccc(Br)cc1,n,n,n,u,n,n
CC(=O)N1CCN(C(=O)c2ccc(-c3ccccc3Cl)o2)CC1,n,n,n,n,n,n
CC1=NN(C(=O)c2cccc(Cn3nc(C)c([N+](=O)[O-])c3C)c2)C(O)(C(F)(F)F)C1 (stereo unspecified),5.8µM,u,n,u,n,n
Cc1cccc(N(CC(=O)NCCc2ccccc2)S(=O)(=O)c2ccccc2)c1C,x,x,16.4µM,18.4µM,x,x
Cc1ccc(/C(O)=C2/C(=O)C(=O)N(CC(=O)O)C2c2ccc([N+](=O)[O-])cc2)cc1 (stereo unspecified),n,n,n,u,n,n
COc1ccc(OC)c(-c2ccnc(-n3ncc(C(=O)N(C)CCc4ccccn4)c3C)n2)c1,x,x,n[9.04 µM],n,x,x
COC1(OC)C(=N/O)/C(=N\O)CCC1O (stereo unspecified),16µM,n,n,u,n,n
CC(C)N1C(=O)C(O)(c2c[nH]c3ccccc23)c2ccccc21 (stereo unspecified),x,x,n,u,x,x
COc1cc(=O)n2c(c1C(=O)N(C)Cc1nonc1C)CCN(C(=O)c1cc(C)ccc1C)CC2,x,x,n,n,x,x
O=C(NCCCc1ccccc1)c1nn(-c2ccccc2F)nc1CO,x,x,u,21µM,x,x
O=C(Nc1ccc(F)cc1F)C1CCN(S(=O)(=O)c2ccc3[nH]c(=O)ccc3c2)CC1,x,x,n,n,x,x
C(=N\Nc1ccccn1)/c1c[nH]c2ccccc12,n,n,u,u,u,-94.8
CC(C)C[C@H](NC(=O)c1nc[nH]c1C(=O)N[C@@H](CC(C)C)C(=O)OCc1ccccc1)C(=O)OCc1ccccc1,u,u,23.1µM,25.9µM,u,n
CCOC(=O)c1cccc(NC(=O)CN2C(=O)CC(C)(C)Sc3ccccc32)c1,x,x,20.6µM,u,x,x
Cc1ccsc1/C=N/NC(=O)c1cc(-c2ccncc2)nc2ccccc12,0.731µM,1.46µM,0.581µM,0.581µM,u,n
COc1cc(CNC(C)(C)C)cc(Br)c1OCc1cccs1,n,n,u,15µM,n,u
O=C(OCC(O)CO)c1ccccc1Nc1ccnc2cc(Cl)ccc12 (stereo unspecified),n,n,u,u,u,-83
COc1ccc(/C=N/NC(=O)c2ccc(NC(=O)c3cccc([N+](=O)[O-])c3)cc2)c(C(=O)O)c1OC,n,n,n,n,u,n
COc1cccc(-c2cc(C(=O)NCC3CCCO3)c3cc(Br)cc(C)c3n2)c1 (stereo unspecified),n,n,u,u,n,n
COc1cccc(/C=C2/Sc3ccc(C(=O)NCCCN4CCCC4)cc3NC2=O)c1,u,u,18µM,21µM,u,n
CCc1cccc(NC(=O)c2cccc3c2C(=O)N(C2CCCCC2)C3)c1,n,n,u,18µM,n,n
CCCCC(=O)N(Cc1ccc(-c2ccccc2-c2nn[nH]n2)cc1)[C@@H](C(=O)O)C(C)C,x,x,n,n,x,x
Nc1nc2c(c(=O)[nH]1)N(C=O)C(CNc1ccc(C(=O)N[C@@H](CCC(=O)O)C(=O)O)cc1)CN2 (stereo partly specified),x,x,n,n,x,x

# Screening data: PubChem, National Center for Advancing Translational Sciences (NCATS)
